Source: PubChem BioAssay AID1053205 (Broad Institute, 2014)
Potency and affinity values are given separately. Results filed as inconclusive are left out. Calls of active or inactive are those of the source.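 The calls were made as follows: active = compounds lowering the FRET ratio whose fitted half-maximal concentration is at most twice their top tested dose; inconclusive = flat partial drop between 30 and 70 percent, or bad fit; inactive = the rest.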

The compounds below were run against Voltage-dependent L-type calcium channel subunit alpha-1D (Homo sapiens) (UniProt Q01668) (assay: disruptors of CaV1.3 IQ/ICDI domain association – cell-based, HEK293, YFP-IQ/CFP-ICDI FRET, cherry-picks, dose response (AID 1053205;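 also: 0% = median of neutral control wells and -100% = median of positive control wells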)). Settings: HEK293 YFP-IQ/CFP-ICDI FRET ratio, 10 min; series mostly up to 35 µM; FRET change, negative = inhibition: at the top concentration.
Chain of Voltage-dependent L-type calcium channel subunit alpha-1D (Homo sapiens) (Q01668 whole entry, looked up, the tested form may be a part): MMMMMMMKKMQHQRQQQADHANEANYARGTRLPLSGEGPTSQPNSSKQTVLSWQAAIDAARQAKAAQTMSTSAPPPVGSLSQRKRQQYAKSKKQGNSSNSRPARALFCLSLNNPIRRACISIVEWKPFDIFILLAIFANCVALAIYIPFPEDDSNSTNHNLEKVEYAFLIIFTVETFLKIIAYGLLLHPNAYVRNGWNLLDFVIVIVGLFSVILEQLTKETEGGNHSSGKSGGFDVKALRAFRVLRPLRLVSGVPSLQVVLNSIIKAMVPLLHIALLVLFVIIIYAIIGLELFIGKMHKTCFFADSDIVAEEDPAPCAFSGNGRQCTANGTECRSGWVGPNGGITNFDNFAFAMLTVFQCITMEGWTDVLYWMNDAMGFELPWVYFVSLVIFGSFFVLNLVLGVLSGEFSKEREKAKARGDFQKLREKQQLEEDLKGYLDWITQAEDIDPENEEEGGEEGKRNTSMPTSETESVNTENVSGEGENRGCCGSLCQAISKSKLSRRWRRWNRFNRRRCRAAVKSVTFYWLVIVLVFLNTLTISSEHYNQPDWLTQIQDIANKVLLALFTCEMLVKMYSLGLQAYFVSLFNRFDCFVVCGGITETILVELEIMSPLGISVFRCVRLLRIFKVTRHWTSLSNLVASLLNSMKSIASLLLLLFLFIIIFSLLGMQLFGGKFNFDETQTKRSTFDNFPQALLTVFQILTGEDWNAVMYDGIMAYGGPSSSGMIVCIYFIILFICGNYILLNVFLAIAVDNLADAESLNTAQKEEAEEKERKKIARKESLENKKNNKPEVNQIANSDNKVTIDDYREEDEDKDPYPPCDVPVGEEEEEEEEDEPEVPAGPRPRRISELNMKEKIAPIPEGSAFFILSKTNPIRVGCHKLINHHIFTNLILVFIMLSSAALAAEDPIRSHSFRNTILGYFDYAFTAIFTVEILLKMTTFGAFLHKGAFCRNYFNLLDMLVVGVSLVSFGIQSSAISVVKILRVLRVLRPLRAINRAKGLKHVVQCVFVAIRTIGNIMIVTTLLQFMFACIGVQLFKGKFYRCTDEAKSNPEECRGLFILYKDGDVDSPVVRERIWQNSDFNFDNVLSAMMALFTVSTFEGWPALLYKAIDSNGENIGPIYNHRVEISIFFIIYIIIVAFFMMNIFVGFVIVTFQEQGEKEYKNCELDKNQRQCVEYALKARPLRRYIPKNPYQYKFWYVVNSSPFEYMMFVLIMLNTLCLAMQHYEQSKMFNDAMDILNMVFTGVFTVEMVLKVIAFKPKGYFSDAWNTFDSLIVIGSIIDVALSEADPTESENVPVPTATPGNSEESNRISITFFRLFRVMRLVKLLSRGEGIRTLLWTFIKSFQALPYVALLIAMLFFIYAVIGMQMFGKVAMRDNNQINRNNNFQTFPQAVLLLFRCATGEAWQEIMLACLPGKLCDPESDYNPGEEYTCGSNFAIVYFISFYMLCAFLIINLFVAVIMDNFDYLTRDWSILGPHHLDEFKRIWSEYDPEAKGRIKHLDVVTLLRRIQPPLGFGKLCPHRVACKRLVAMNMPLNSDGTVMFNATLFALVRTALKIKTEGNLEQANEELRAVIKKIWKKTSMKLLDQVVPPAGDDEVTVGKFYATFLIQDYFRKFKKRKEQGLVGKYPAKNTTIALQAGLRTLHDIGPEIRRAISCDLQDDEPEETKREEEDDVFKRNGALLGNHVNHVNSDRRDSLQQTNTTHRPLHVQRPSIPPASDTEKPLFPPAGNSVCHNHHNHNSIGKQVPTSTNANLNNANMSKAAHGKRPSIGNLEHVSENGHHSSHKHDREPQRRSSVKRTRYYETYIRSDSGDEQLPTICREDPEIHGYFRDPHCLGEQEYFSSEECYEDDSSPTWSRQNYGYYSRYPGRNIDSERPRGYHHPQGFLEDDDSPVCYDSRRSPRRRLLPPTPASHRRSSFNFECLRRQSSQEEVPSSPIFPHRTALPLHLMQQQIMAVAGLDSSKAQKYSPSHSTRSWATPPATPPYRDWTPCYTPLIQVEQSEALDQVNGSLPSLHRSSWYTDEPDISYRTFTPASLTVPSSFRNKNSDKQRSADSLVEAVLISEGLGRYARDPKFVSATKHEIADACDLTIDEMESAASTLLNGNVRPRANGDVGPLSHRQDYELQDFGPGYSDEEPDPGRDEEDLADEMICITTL

FRET change, negative = inhibition, inactive:
O=C(c1ccccc1)N1CCN(c2ccc(NCc3ccc4c(c3)OCO4)cc2)CC1 10.7%, N#CC1=C(N)Oc2cc(N)ccc2C1c1ccc(F)cc1F (stereo unspecified) 51.9%, CN1CCc2c(sc(NC(=O)C3CCCCC3)c2C(N)=O)C1 154%, CCOC(=O)c1cc2c(=O)n3ccccc3nc2n(C(C)C)c1=NC(=O)c1ccco1 208% [at 8 µM], N#CC1=C(N)OC2=C(C(=O)CCC2)C1c1cc2c(cc1Br)OCO2 (stereo unspecified) -32.1%, COc1ccccc1N1CCN(C2CCC(C)CC2)CC1 (stereo unspecified) -7.09%, N#C/C(=C\c1ccc(N2CCOCC2)o1)C(=O)NCCc1ccccc1 166% [at 8 µM], [O-]/[N+](=C/c1ccccc1)c1ccccc1 -4.36%, O=C(NS(=O)(=O)c1ccc(Cl)s1)c1ccccc1 74.7%, CC1(C)CC(=O)C2=C(C1)OC(N)=C(C#N)[C@@H]2c1ccccc1[N+](=O)[O-] 5.07% [at 16 µM], CCCCCCSc1cc(-c2nc3cc(C)ccn3c2NCCCC)ccc1OC 43.7%, CC(=O)Oc1ccc(C(=O)Nc2cc(C)on2)cc1 58.3%, Cc1c(C(=O)NCc2cccc([N+](=O)[O-])c2)sc(=O)n1Cc1cccc(F)c1 -14.7%, Cc1ccc(-c2nc3ccsc3c(=O)[nH]2)cc1 22.7%, COc1ccc(NC(=O)C2CCC(CNS(=O)(=O)c3cccs3)CC2)cc1 (stereo unspecified) 21.3%, O=[N+]([O-])c1cccc(Nc2c3ccccc3nc3ccccc23)c1 -12.1%, CCC(Sc1nc(N)c(NC(=O)c2ccc(OC)cc2)c(=O)[nH]1)C(=O)O (stereo unspecified) -18.7%, CC(=O)c1sc(N/N=C\c2ccc(N(C)C)cc2)nc1C 204%, N#Cc1ccc(OCC(=O)OCC(=O)N2CCc3ccccc32)cc1 -4.01%, Cc1ccc(S(=O)(=O)c2cc3c(=O)n4ccccc4nc3n(C)c2=N)cc1 187%, COc1cc(/C=C(\C#N)C(=O)NC(C)C)cc(Cl)c1O -16.2%, Cc1nc2ccccc2c2oc(C(=O)NCCCN3CCC(C)CC3)cc12 5.53%, COc1cc2sc3cc(NCC[C@@H]4CCCN4C)ccc3c(=O)c2cc1OC 54% [at 16 µM], CN1c2ccc(Cl)cc2C(=O)NC1C1CC=CCC1 (stereo unspecified) 17%, CSc1ccc(Cn2c(C)c(C(=O)NCCC#N)sc2=O)cc1 2.75%, Cc1oc(/N=C/c2ccc(F)cc2)c(C#N)c1C 8.86%, Cc1ccc2c(c1)N(C(=O)CCC(=O)NCCCN1CCOCC1)CC(C)O2 (stereo unspecified) 26%, CC(C)c1ccc(/C=C2\Oc3c(ccc(O)c3CN3CCN(C)CC3)C2=O)cc1 470%, CC/C(C)=N\Nc1nc(-c2cc3cc(OC)ccc3oc2=O)cs1 34.6%, CCn1c(=NC(=O)CSC(C)=O)sc2cc(OC)ccc21 -3.91%, CCCOc1ccc(NC(=O)c2c(-c3ccccc3)noc2C)cc1 8.7%, Cc1cccn2c(=O)c3cc(C(=O)NCc4ccco4)c(=N)n(CCc4ccccc4)c3nc12 178% [at 16 µM], Cc1ccc(OCC(=O)NNc2c3ccccc3nc3ccccc23)cc1 8.32%, Cc1nc2ccc(S(=O)(=O)Nc3ccc(-c4nc5cccnc5s4)cc3)cc2s1 -13.8%, CCOC(=O)c1oc2c(CN3CCN(CCO)CC3)c(O)c(CC)cc2c(=O)c1-c1nc2ccccc2s1 38.5%, O=C(CCCn1c(=O)c2sccc2n(Cc2cc(=O)n3ccccc3n2)c1=O)NCc1ccco1 3.52%
